Only some compounds are listed: those with a hit (about 2.4% of all), similar ones and a draw of the others.
D2 antag – D2 dopamine receptor (human) antagonism | AID 485344 | inhibition, % at 10 µM | HEK293 TREx D2 cells, calcium flux, dopamine EC80 | actives 2% (n = 340,000); in the data active = inhibition above about 30%; inactive = below that, where a call was filed
Target sequence (P14416 whole entry, looked up): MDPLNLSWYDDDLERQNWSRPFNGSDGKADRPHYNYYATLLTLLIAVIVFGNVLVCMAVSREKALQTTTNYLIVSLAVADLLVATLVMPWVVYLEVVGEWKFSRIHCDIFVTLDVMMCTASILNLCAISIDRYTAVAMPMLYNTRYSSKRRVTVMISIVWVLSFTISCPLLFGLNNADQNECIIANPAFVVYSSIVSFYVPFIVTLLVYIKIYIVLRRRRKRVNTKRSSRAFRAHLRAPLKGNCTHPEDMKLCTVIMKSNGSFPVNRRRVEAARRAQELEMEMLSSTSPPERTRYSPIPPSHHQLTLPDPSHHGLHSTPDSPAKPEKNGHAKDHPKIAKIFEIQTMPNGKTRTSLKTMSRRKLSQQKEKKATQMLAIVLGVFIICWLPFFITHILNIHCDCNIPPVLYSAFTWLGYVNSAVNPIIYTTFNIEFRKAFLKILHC
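Tetracycline-induced HEK293 T-REx cells expressing D2 force-coupled to calcium signalling were dye-loaded, exposed to compound for 180 s, then challenged with an EC80 of dopamine; calcium flux was followed kinetically for a further 180 s.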
D2 PAM-1 – positive allosteric modulators of human D2 dopamine receptor. potentiation, % at 10 µM. P14416. HEK293 T-REx D2, calcium flux, EC20 dopamine potentiation. actives 0.34% (n = 340,000);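 active = potentiation over 3 SD above the plate norm, cut at about 30% in these data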
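Tetracycline-induced HEK293 T-REx cells force-coupled to calcium signalling expressed D2; compounds were pin-added after a 10 s baseline, read kinetically 180 s, then an EC20 dopamine challenge followed with a further 180 s calcium read.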
D2 ag-1 – activates the human D2 dopamine receptor; activation, % (concentration not given with the values); P14416; DiscoveRx PathHunter D2 beta-arrestin, luminescence, 90 min; 100% = 57 uM dopamine signal; actives 0.084% (n = 360,000); in the data active = activation above about 40%; inconclusive = between about 15% and that limit
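DiscoveRx PathHunter D2 beta-arrestin cells (2,100/well) attached overnight, then compound-stimulated 90 min at 37 C in HBSS/10 mM HEPES/0.1% Tween-20 buffer; beta-galactosidase complementation read by luminescence after 1 h at ambient temperature. Dopamine 57 uM final (EC100) as control.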
D2 PAM-2 – positive allosteric modulators of human D2 dopamine receptor. P14416. DiscoveRx D2 beta-arrestin cells, luminescence, 90 min; 100% = 57 uM dopamine signal. potentiation, % (test concentration not listed). actives 0.23% (n = 360,000); in the data active = potentiation above about 50%; inconclusive = mostly about 30% to 49%
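D2 cells co-treated with compound plus 50 nM dopamine (EC20) for 90 min at 37 deg C to detect potentiation. Beta-arrestin recruitment was read as enzyme-fragment luminescence after 1 h at ambient temperature. Full response was set by 57 uM dopamine.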
D2 ag-2 – activates the human D2 dopamine receptor | activation, % at 2 µM | actives 0.53% (n = 340,000) | HEK293 T-REx D2 cells, calcium flux agonist mode | P14416;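 active = activation over 3 SD above normal in the single-dose calcium agonist read, cut at about 30% in these data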
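HEK293 Trex D2 cells, tetracycline-induced, o/n 30 C 5% CO2; no-wash Ca dye, RT 30–90 min; 10-cycle baseline, 23 nl cpd added, kinetic Ca read 180 s; agonist hits = positive Ca response.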
A number is an active result; . = inactive; ? = inconclusive; / = no result shown; ! = a repeat was not active.

SMILES	D2 antag	D2 PAM-1	D2 ag-1	D2 PAM-2	D2 ag-2
O=C(Nc1ccc(Cl)c(C(F)(F)F)c1)C1CCN(S(=O)(=O)c2cccc3nonc23)CC1	/	.	/	/	.
CCCN(CCO)CCCc1ccccc1	.	.	.	.	.
O=C(CN1CCN(c2ccc(O)cc2)CC1)N1CCc2ccccc21	40	.	.	.	.
CCCCn1c(S(=O)(=O)O)nc2ccccc21	33	.	.	.	.
Cc1cc(C)cc(NS(=O)(=O)c2cc(Br)cnc2N)c1	32	.	.	.	.
Cc1ccc(SCCC(=O)NC(C)(C)C)cc1	.	.	.	.	.
CCCNC(=O)C1(C)CCCN(Cc2ccsc2)C1 (stereo unspecified)	/	/	.	.	/
O=S(=O)([O-])CCC[n+]1c(/C=C\Nc2ccccc2)oc2ccc(-c3ccccc3)cc21	.	.	/	/	52
COc1ccccc1N1CCN(C2CCN(C(=O)COc3ccccc3)CC2)CC1	90	.	.	.	.
Cc1ccc(C)c(N2CCN(CCCc3ccccc3)CC2)c1	51	.	.	.	.
CC1=C(C(=O)OCCOc2ccccc2)C(c2coc3ccccc3c2=O)C2=C(CCCC2=O)N1 (stereo unspecified)	.	43	.	.	.
CC(=O)c1ccc(S(=O)(=O)N2CCN(C(=O)c3ccc(-n4nc(C)c(Cl)c4C)cc3)CC2)cc1	31	.	.	.	.
Oc1ccc(CN2CCCCC2)c2cccnc12	.	.	.	.	.
CCOC(=O)Cn1nc(N2CCN(c3ccc(F)cc3)CC2)ccc1=O	/	.	/	/	.
CC(=O)Nc1ccc(/C=C2\Sc3ccccc3C2=O)cc1	.	.	?	56	.
CCC(=O)Nc1nnc(/C=C/c2ccc(OC)cc2)s1	35	.	.	.	.
Cc1cccc2sc(NC(=O)C3CCCO3)nc12 (stereo unspecified)	32	.	.	.	.
Cc1ccc(NC(=O)c2oc3ccc(S(=O)(=O)N4CCCCCC4)cc3c2C)c(C)c1	/	.	/	/	.
COc1ccccc1N1CCN(C2CCN(C(=O)c3cccc(F)c3)CC2)CC1	.	.	.	.	.
O=C1C2CCCN2C(=O)N1CCCCN1CCN(c2ccc(F)cc2)CC1 (stereo unspecified)	40	.	.	.	.
COc1ccc(S(=O)(=O)N(C)C)cc1NC(=O)CSC(C)C(=O)Nc1cc(C)on1 (stereo unspecified)	72.4	.	.	.	.
COCCSc1ccccc1C(=O)N1CCN(c2ccccc2OC)CC1	38	.	.	.	.
COc1ccc(Cl)cc1NC(=O)C(C)N1CCN(c2ccccn2)CC1 (stereo unspecified)	.	.	.	.	31.3
S=C(Nc1ccc(Cl)cc1)NC1CCN(Cc2ccccc2)CC1	69	.	.	.	.
Cc1cccnc1NC(=O)c1csnn1	.	.	.	.	.
SMILES	D2 antag	D2 PAM-1	D2 ag-1	D2 PAM-2	D2 ag-2
Cc1ccc(-c2[nH]c(-c3ccc(Cl)cc3)nc2SCC(=O)NCC2CCCO2)cc1 (stereo unspecified)	60.9	.	.	.	.
Cc1nnn(C23C[C@@H]4C[C@@H](CC(C(=O)N5CCN(c6ccccc6)CC5)(C4)C2)C3)n1	.	.	.	.	.
Cc1cc(C)cc(NC(=O)CSc2nnc(CNC(=O)c3c(F)cccc3Cl)o2)c1	/	.	/	/	.
COC(=O)CCC(=O)OC1(C)C(=O)C=C2C=C(C3CC3)N(Cc3ccc4c(c3)OCO4)C=C2C1=O (stereo unspecified)	.	.	.	73	.
COc1ccc(C(=O)O/N=C(\N)c2cccc(C)c2)cc1OC	.	.	?	.	.
COc1cccc(-n2c(=O)c3sccc3n(CC(=O)NC3CCCCC3)c2=O)c1	30	.	.	.	.
O=C(CCN1CCN(c2ccccc2)CC1)c1ccc(Br)cc1	.	.	.	.	.
CCN(CC(=O)Nc1ccc2c(c1)OCCO2)CC(=O)Nc1ccc(C)c(S(=O)(=O)N(C)C)c1	/	/	.	.	/
CC(Sc1ncccn1)C(=O)Nc1ccc2c(c1)OCCO2 (stereo unspecified)	/	/	.	.	/
O=C(CNC(=O)c1cccs1)NCC(=O)OCc1ccc(F)cc1	.	35.1	.	.	.
COc1ccc(C)cc1NC(=O)CN1C(=O)CSc2ccc(S(=O)(=O)N3CCCC3)cc21	.	.	.	.	.
O=C(ONC1=NCCCCC1)c1c(F)cccc1F	.	.	?	65	.
Cc1cnc(NC(=O)c2ccc(F)c(S(=O)(=O)N3CCOCC3)c2)s1	.	.	.	.	.
COc1ccc2c(c1)NC1(O)c3ccccc3C(=O)C21O (stereo unspecified)	32	.	.	.	.
CCOC(=O)C1CCCCN1C(=O)CCc1c(C)nc2cc(-c3ccccc3)nn2c1C (stereo unspecified)	33	.	.	.	.
CCCN1CNc2c(c(=O)[nH]c(=S)n2-c2ccccc2Cl)C1	.	68	.	.	.
Cc1nc(/N=C(\N)NC(=O)N2c3ccccc3Sc3ccccc32)nc2ccccc12	.	.	.	55	.
CCOC(=O)CC(NCc1ccc(OC)c(OCC)c1)c1ccc(C)cc1 (stereo unspecified)	60.6	.	.	.	.
O=C(Nc1ccccc1)c1cc(-n2cnnc2)ccc1Cl	/	/	.	.	/
CN(C)S(=O)(=O)c1cccc(NC(=O)CCSc2ccc(Cl)cc2)c1	33	.	.	.	.
COc1cccc(NC(=O)c2nn(-c3ccc(C)cc3)c(=O)n(C)c2=O)c1	/	.	/	/	.
Cn1cc(Cl)c(C(=O)N/N=C/c2ccc(OS(=O)(=O)c3ccccc3)cc2)n1	.	40	.	.	.
CCc1ccc(N=c2c([N+](=O)[O-])nn(-c3ccc4c(c3)OCCO4)n2O)cc1	.	.	.	?	.
CC(=O)c1cccc(NC(=O)N2CCC(CN3CCCCC3)CC2)c1	/	.	/	/	/
CC1CC(C)(C)NC(=S)N1CCC(=O)NCCc1ccc(Cl)cc1 (stereo unspecified)	34.7	.	.	.	.
CC1CCCCN1C(=O)NC12CC3CC(CC(C3)C1)C2 (stereo unspecified)	33.7	.	.	.	.
O=C1c2cccc([N+](=O)[O-])c2C(=O)N1CCO	.	40	.	.	.
